Screening results (PubChem)
In the library only some 3.7% were active in any assay of this set; here they are far more common.
Wnt act – activates Wnt/beta-catenin signaling in a reporter cell assay. activator, plate reader. activation, % at 9.35 µM. hit rate 1.2% among 300,000; in the data active means activation above about 30%, passing the limit was not always enough; inconclusive means no clear call, values can overlap the other calls
esBAF inh – SWI/SNF esBAF complex inhibition; mouse ES cells, Bmi1-luciferase knock-in reporter, 24 h; 100% = twice the neutral-well signal; reporter increase, % at 12.5 µM; hit rate 2% among 350,000; in the data active means activation above about 40%; inconclusive means no clear call, values can overlap the other calls;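 further: a rise in the Bmi1 reporter signal indicates esBAF inhibition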
MLL AF4-AF9 inh – inhibitors of human MLL-AF4/AF9 interaction; P42568; AlphaScreen, biotin-AF4 peptide binding to FLAG-AF9; inhibition, % at 10 µM; hit rate 0.47% among 350,000;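 active means every replicate reaching a set inhibition limit, whatever the replicate mean, cut at about 25% in these data; inconclusive means mean inhibition reaches that limit but some replicates miss it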
Target sequence (P42568 whole entry, looked up): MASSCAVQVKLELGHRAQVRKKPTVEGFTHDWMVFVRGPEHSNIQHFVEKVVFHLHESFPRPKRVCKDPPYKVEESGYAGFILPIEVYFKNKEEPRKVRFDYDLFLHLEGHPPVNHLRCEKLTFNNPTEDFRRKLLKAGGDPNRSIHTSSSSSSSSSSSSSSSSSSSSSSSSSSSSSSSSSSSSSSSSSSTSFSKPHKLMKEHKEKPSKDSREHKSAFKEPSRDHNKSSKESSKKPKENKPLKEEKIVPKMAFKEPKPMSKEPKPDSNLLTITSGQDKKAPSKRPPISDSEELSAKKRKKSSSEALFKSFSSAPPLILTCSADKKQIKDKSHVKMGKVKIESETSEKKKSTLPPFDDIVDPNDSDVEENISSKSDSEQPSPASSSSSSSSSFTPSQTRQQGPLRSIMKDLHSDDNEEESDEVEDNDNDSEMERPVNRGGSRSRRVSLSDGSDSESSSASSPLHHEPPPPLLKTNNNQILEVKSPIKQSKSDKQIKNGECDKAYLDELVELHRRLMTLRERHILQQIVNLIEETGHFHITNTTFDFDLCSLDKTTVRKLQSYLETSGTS
MITF act – increases MITF-driven TRPM1 promoter luciferase signal; hit rate 0.75% among 300,000; activation, % at 12.5 µM; SK-MEL-5 TRPM1-promoter luciferase, 24 h; % of positive control, neutral wells = 0;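 active means mean activation of at least 80% with every replicate also reaching 80%; inconclusive means mean reaches 80% but some replicate falls short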
Ecoli rRNA inh – inhibitors of bacterial rRNA selective over humanized ribosomes. E. coli WT GFP vs humanized-ribosome RFP mutants, fluorescence, 24 h; stronger effect = lower value; DMSO median 0, no signal -100. GFP signal change (wild-type ribosome), % (no concentration beside the values). hit rate 1.6% among 350,000. AID 720706;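 active means significant combined selectivity score with lowered wild-type GFP, culture density cut under 30%, mutant RFP and density less affected; inactive means any of these conditions unmet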
Of the large screens only hits and unclear results are named; the others gave an inactive call; ! = a repeat was not active.

CCCc1ccc(-c2ccc(/C=C/C(=O)O)cc2)nc1	Ecoli rRNA inh -26 (no result: esBAF inh)
Cc1onc(-c2ccccc2)c1C(=O)NNC(=S)NC(=O)/C=C/c1cccs1	none (no result: Wnt act, esBAF inh, MLL AF4-AF9 inh, Ecoli rRNA inh)
Cc1cc(C)n(-c2nc3ccccc3s2)n1	Wnt act 52 (no result: esBAF inh, Ecoli rRNA inh)
C[C@@H]1CN([C@@H](C)CO)S(=O)(=O)c2ccc(C3=CCCCC3)cc2O[C@H]1CN(C)C(=O)Cc1ccncc1	none (no result: Wnt act, MITF act)
COc1ccc(CCN2CC(C(=O)N3CCC(OC)CC3)CCC2=O)cc1 (stereo not drawn)	none
Cc1ccc(-n2cc(C(=O)c3ccccc3O)cn2)cc1	none (no result: MLL AF4-AF9 inh, Ecoli rRNA inh)
CCCc1c(C)c2ccc(OCC(C)=O)cc2oc1=O	esBAF inh inconclusive (no result: MLL AF4-AF9 inh, MITF act, Ecoli rRNA inh)
O=C(Cn1cc(C(=O)c2ccco2)c2ccccc21)Nc1ccccc1F	Ecoli rRNA inh -22 (no result: esBAF inh)
Cc1cccc(OCc2nc(C#N)c(NCCN(C)C)o2)c1	none
CS(=O)(=O)N(CCc1ccccc1)CC(=O)Nc1ccc(Br)cc1F	none
O=C(c1cccnc1)N1CC[C@@H]2[C@@H](CO)Nc3ccc(-c4cccc(F)c4)cc3[C@@H]21	none (no result: Wnt act, MITF act)
COc1ccc(C2CC(c3ccc(C)o3)=NN2C(C)=O)cc1 (stereo not drawn)	none (no result: esBAF inh)
CO[C@@H](CN(C)C(=O)c1ccccc1F)[C@H](C)CN([C@H](C)CO)S(=O)(=O)c1ccc(F)cc1	none (no result: Wnt act, MITF act)
CCC(=O)Nc1sc(C(=O)Nc2ccccc2F)c(C)c1C(=O)OC	MITF act inconclusive (no result: esBAF inh)
Cn1c(=O)c(-c2cc(=O)[nH][nH]2)c(O)c2ccccc21	Ecoli rRNA inh -34.1 (no result: esBAF inh)
O=C(Oc1cccc(-n2cnnn2)c1)c1ccco1	none (no result: Wnt act, esBAF inh, MLL AF4-AF9 inh, Ecoli rRNA inh)
Cc1ccc(NC(=O)/C(C#N)=N/Nc2ccc(C(=O)O)cc2)c(C)c1	Wnt act 44 (no result: esBAF inh)
C[C@H](CO)N1C[C@H](C)[C@@H](CN(C)S(=O)(=O)c2cccs2)Oc2ccc(NC(=O)Nc3ccc(F)cc3)cc2CC1=O	none (no result: Wnt act, MITF act)
OCC(CCc1c[nH]c2ccccc12)c1c[nH]c2ccccc12 (stereo not drawn)	MLL AF4-AF9 inh 41 (no result: Wnt act, esBAF inh, MITF act)
CCC/C(=C1/c2ccccc2C(=O)N1c1ccccc1)c1cnc(OC)nc1	none
Cn1c(=O)c2c(nc(CN3CCN(C(=O)c4ccco4)CC3)n2CC(N)=O)n(C)c1=O	none
Cc1ccc(S/C=C\C(=O)c2ccccc2)cc1	Wnt act 56 (no result: esBAF inh)
CCOC(=O)c1ccc(N2Cc3ccccc3C2=N)cc1	none (no result: MLL AF4-AF9 inh, Ecoli rRNA inh)
O=C(C[C@H]1CC[C@H]2[C@@H](COC[C@@H](O)CN2Cc2ccc(Cl)cc2)O1)NCc1ccccc1Cl	none (no result: Wnt act, MITF act)
COc1ccc(CN(C)C[C@H]2OCCCC[C@H](C)Oc3ccc(NS(=O)(=O)c4ccccc4)cc3C(=O)N([C@H](C)CO)C[C@@H]2C)cc1	none (no result: Wnt act, MITF act)
Cc1[nH]nc(Nc2ccccc2)c1[N+](=O)[O-]	none (no result: esBAF inh, MLL AF4-AF9 inh, Ecoli rRNA inh)
C[C@H]1Cn2cnc(C(=O)N3CCN(C(=O)OC(C)(C)C)CC3)c2C(=O)N1	none (no result: esBAF inh, MITF act)
C[C@@H]1CN([C@@H](C)CO)C(=O)Cc2cc(NC(=O)Nc3ccc4c(c3)OCO4)ccc2O[C@H]1CN(C)CC1CCCCC1	MLL AF4-AF9 inh 27 (no result: Wnt act, MITF act)
C[C@H]1CN([C@@H](C)CO)C(=O)Cc2cc(NC(=O)Nc3ccc4c(c3)OCO4)ccc2O[C@@H]1CN(C)Cc1ccccc1	esBAF inh 48 (no result: Wnt act, MITF act)
CCOc1ccccc1C(=O)OCC(=O)Nc1cc(Cl)ccc1Oc1ccccc1	none
O=C(COc1ccccc1)Nc1nc2ccccc2[nH]1	Wnt act inconclusive, esBAF inh 49 (no result: MLL AF4-AF9 inh, Ecoli rRNA inh)
COc1ccc(C(=O)NCC(c2ccco2)N2CCc3ccccc32)c(OC)c1 (stereo not drawn)	Ecoli rRNA inh -24
CCOC(=O)c1ccc(N2Cc3ccccc3C2=NC(=O)c2cccs2)cc1	MITF act 112 (no result: esBAF inh, MLL AF4-AF9 inh, Ecoli rRNA inh)
Oc1cc(Nc2ccncc2)cc2cccnc12	MLL AF4-AF9 inh 70.0
COc1cc(OC)cc(C2=Cc3ccccc3C(CC(C)=O)N2c2ccc(C#CC3(O)CCCCC3)cc2)c1 (stereo not drawn)	none (no result: esBAF inh, MITF act)
FC(F)(F)Oc1ccc(NC(=S)Nc2ccccc2N2CCOCC2)cc1	Ecoli rRNA inh -51 (no result: MLL AF4-AF9 inh)
Oc1cc(Nc2cccnc2)cc2cccnc12	MLL AF4-AF9 inh 39.5
COc1ccc(NS(=O)(=O)c2cccc(C(=O)NCC(c3ccc(F)cc3)N3CCOCC3)c2)cc1 (stereo not drawn)	none
O=C(OCCC12CC3CC(CC(C3)C1)C2)c1ccc(NCc2cc(O)ccc2O)cc1	MLL AF4-AF9 inh 28 (no result: esBAF inh)
CCC(=O)N1CCc2cc(S(=O)(=O)N(C)c3ccc(OC)cc3OC)ccc21	none
Cc1cc(-c2nnc(CCC(=O)NC(C)c3cccc4ccccc34)o2)no1 (stereo not drawn)	none (no result: esBAF inh)
CN(C)C=NC(=O)c1cc(C(=O)c2ccccc2Cl)c[nH]1	none (no result: esBAF inh)
CC(C)(C)Nc1nc(-c2ccc3c(c2)CCN3C(=O)C2CC2)cs1	Wnt act inconclusive, esBAF inh 95 (no result: MITF act)
O=C(C[n+]1cc(-c2ccccc2)n2c1CCCCC2)c1ccc(Cl)cc1	Ecoli rRNA inh -40
O=C(c1cc(-c2cccc(O)c2)on1)N1CCOCC1	Wnt act 45 (no result: MITF act)
CC(=O)Nc1cccc(NC(=O)CSc2nc3ccccc3o2)c1	none (no result: esBAF inh, Ecoli rRNA inh)
Cc1ccc(C(=O)N2c3ccccc3NC(=O)C2C)cc1 (stereo not drawn)	none (no result: esBAF inh)
C[C@H](CO)N1C[C@H](C)[C@H](CN(C)C(=O)NC2CCCC2)OCc2cn(nn2)CCCC1=O	none (no result: Wnt act, MITF act)
COc1ccc(C(=O)O/N=C(\N)c2ccccn2)cc1	none
CCC(CC)NCCOC(=O)c1ccc([N+](=O)[O-])cc1	MLL AF4-AF9 inh 26
CN1C(=O)c2cc(NS(=O)(=O)c3ccc(F)cc3)ccc2OC[C@@H]2O[C@H](CC(=O)O)CC[C@H]21	none (no result: Wnt act, MITF act)
COc1ccc(C#Cc2ccc([C@H]3[C@@H](CO)N4CCCCN(C(=O)c5ccncc5)C[C@@H]34)cc2)cc1	none (no result: Wnt act, MITF act)
CC(CC(=O)O)CC(=O)Nc1cc(C(F)(F)F)cc(C(F)(F)F)c1 (stereo not drawn)	Wnt act 51 (no result: esBAF inh, MITF act)
CNc1nc(-c2ccc3c(c2)CCN3C(=O)c2ccccc2C)cs1	MITF act 149 (no result: esBAF inh)
CC1C(=O)Nc2ccccc2N1C(=O)c1ccc(Cl)c(Cl)c1 (stereo not drawn)	Ecoli rRNA inh -26.8
C[C@H](CO)N1C[C@H](C)[C@@H](CN(C)Cc2ccc(-c3ccccc3)cc2)Oc2ccc(N(C)C)cc2CC1=O	MLL AF4-AF9 inh 59 (no result: Wnt act, MITF act)
Cc1cc(NC(=O)c2ccc3c(c2)OCO3)no1	none (no result: Wnt act, esBAF inh, MLL AF4-AF9 inh, Ecoli rRNA inh)
Cc1cc(-c2nc3ccccc3c(=O)o2)ccc1[N+](=O)[O-]	Wnt act 39
Cc1cccc(S(=O)(=O)N2CC[C@@H]3[C@H](CO)N(C)c4ccc(C#Cc5ccc(F)cc5)cc4[C@@H]32)c1	none (no result: Wnt act, MLL AF4-AF9 inh, MITF act, Ecoli rRNA inh)
COc1ccccc1Cn1c(C(C)C)nc2ccccc21	none (no result: esBAF inh, MITF act)
O=C(COC(=O)c1cccc(-n2cnnn2)c1)c1ccc(Br)cc1	esBAF inh 48.8
c1ccc2c(c1)NC1(CCCC1)n1c-2nc2ccccc21	esBAF inh 75, MITF act inconclusive
CC1CCc2c(sc(NC(=O)c3noc4c3CCCC4)c2C(N)=O)C1 (stereo not drawn)	MITF act 141.2 (no result: esBAF inh)
CC(c1ccon1)N(C)C(=O)c1ccc2nc(Cc3cccc(Cl)c3)oc2c1 (stereo not drawn)	Ecoli rRNA inh -28
CCCNC(=O)N[C@@H]1CC[C@H](CCn2cc(C3CCCC3)nn2)O[C@H]1CO	none (no result: Wnt act, MITF act)
OCC[C@@H]1C[C@H](O)[C@@H](O)[C@@]2(CCCO2)O1	none (no result: esBAF inh)
Cc1nn(-c2nc3ccccc3s2)c(N)c1-c1ccc(Cl)cc1	Wnt act 41 (no result: esBAF inh, MLL AF4-AF9 inh, Ecoli rRNA inh)
C(=Cc1c[nH]c2ccccc12)c1nccc2ccccc12	Wnt act 42
CCCCCCCCCCCCCCCC[n+]1cccc2ccccc21	MLL AF4-AF9 inh 26 (no result: esBAF inh)
Cc1cc(N2CCOCC2)nc2ccc(NC(=O)CCC(=O)N3CCN(c4ccc(F)cc4)CC3)cc12	none
COc1ccc(-c2csc(NC3OC(=O)c4c3ccc(OC)c4OC)n2)cc1OC (stereo not drawn)	none (no result: esBAF inh, MITF act, Ecoli rRNA inh)
